Test results reported in PubChem BioAssay (NCI).
About 83,000 compounds went through this panel and 20% of them were active in at least one assay; those are over-represented in the sample as a whole.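 Negative percent growth values reflect cell death: -40 means 40% of the cells present at the start died, and -100 means all died.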 A number with no mark means an inactive call. Calls of active or inactive are those of the source. Rule for the calls: active = growth percent below 10; inactive = the rest.

What was measured:
Assay in all cases: NCI-60 one-dose screen, 48 h (100 = growth as untreated, 0 = no growth, -100 = all killed)
HCT-15 colon = details: 10 µM unless noted
HT29 colon = details: 10 µM unless noted
SNB-75 CNS = details: 10 µM unless noted
U251 CNS = details: 10 µM unless noted
PC-3 prostate = details: 10 µM unless noted
SK-MEL-5 melanoma = details: 10 µM unless noted
UACC-62 melanoma = details: 10 µM unless noted
LOX IMVI melanoma = details: 10 µM
SK-MEL-28 melanoma = details: 10 µM unless noted
EKVX NSCLC = details: 10 µM unless noted
UO-31 renal = details: 10 µM unless noted
ACHN renal = details: 10 µM unless noted
CAKI-1 renal = details: 10 µM unless noted
A498 renal = details: 10 µM unless noted
CCRF-CEM leukemia = details: 10 µM unless noted
MOLT-4 leukemia = details: 10 µM unless noted
TK-10 renal = details: 10 µM unless noted
SK-MEL-2 melanoma = details: 10 µM unless noted

Compound	growth (HCT-15 colon)	growth (HT29 colon)	growth (SNB-75 CNS)	growth (U251 CNS)	growth (PC-3 prostate)	growth (SK-MEL-5 melanoma)	growth (UACC-62 melanoma)	growth (LOX IMVI melanoma)	growth (SK-MEL-28 melanoma)	growth (EKVX NSCLC)	growth (UO-31 renal)	growth (ACHN renal)	growth (CAKI-1 renal)	growth (A498 renal)	growth (CCRF-CEM leukemia)	growth (MOLT-4 leukemia)	growth (TK-10 renal)	growth (SK-MEL-2 melanoma)
CCCSc1nc(NCCc2c[nH]c3ccccc23)c(C#N)c(-c2ccc(F)cc2)n1	18.8%	15.6%	85.7%	28.2%	23.8%	13.1%	54.6%	21.1%	63.3%	50.8%	68.7%	59.2%	52.3%	96.8%	33.6%	42.5%	–	–
CCC(C)(C)c1ccc(OCCCCCCN2CCN(c3ccncc3)CC2)cc1	-55.5% (active)	-39.8% (active)	69.6%	-45.7% (active)	-4.93% (active)	-99.2% (active)	-48% (active)	-96.8% (active)	-18.9% (active)	6.51% (active)	28.2%	48.3%	17.5%	66.1%	-23.4% (active)	-23.5% (active)	65.2%	–
CC(C)CSc1nc(NCCc2c[nH]c3ccccc23)c(C#N)c(-c2ccccc2)n1	22.6%	4.54% (active)	82.8%	33.5%	17.8%	27.3%	77.3%	33.3%	87.3%	39.7%	72.2%	69.3%	50.8%	67.9%	30.2%	30.7%	110%	75.6%
COc1ccc2c(c1)C(=N/N=C(\C)c1ccc(OC)c(S(N)(=O)=O)c1)C(=O)N2	98.2%	96.3%	66.3%	74.4%	83.3%	91.5%	77.5%	95%	94.1%	90.3%	95.1%	101%	79.5%	99.5%	74%	94.5%	102%	92.6%
O=c1[nH]c2ccccc2cc1CSc1nccc(-c2ccc3ccccc3c2)n1	29%	44.3%	86.6%	65.2%	50%	57.2%	60.9%	67.1%	–	49.4%	78.6%	95.8%	56.6%	114%	33.1%	21.9%	83%	84.5%
Cc1cc(=O)oc2cc(OCCCCOc3ccc(/C=C/C(=O)Nc4ccccc4N)cc3)ccc12	75.8%	91.4%	67%	60.2%	61%	-66.1% (active)	69.2%	0.965% (active)	81.2%	60.3%	23.3%	68.2%	59.8%	84.1%	10.9%	27.8%	112%	111%
CN(C)c1ccnc(CNCCSC2(c3ccc(C(F)(F)F)cc3)c3ccccc3C=Cc3ccccc32)c1	-90.6% (active)	-61.7% (active)	-6.52% (active)	-77% (active)	-3.49% (active)	-97.1% (active)	2.63% (active)	-92% (active)	-67.4% (active)	-23.9% (active)	17.6%	13.2%	6.81% (active)	21.6%	0.384% (active)	16.1%	12.4%	-41.1% (active)
COc1ccc(-c2nc(SC(C)C)nc(NCCc3c[nH]c4ccccc34)c2C#N)cc1	15.3%	8.23% (active)	65.6%	27.1%	11.7%	5.52% (active)	73.6%	21.2%	69.7%	30.4%	40%	48.9%	43%	65.9%	18.5%	18.1%	90.6%	–
